Data reported in PubChem BioAssay (NCATS).
Results filed as inconclusive are left out. Activity calls are given as the source filed them. The call rests on the fitted dose curve; in most records, active means well fitted curve in the direction sought with a large enough effect; inconclusive means small, poorly fitted or top-dose-only effect, or another doubt; inactive means no such curve, though single readings can be large; an effect the other way counts as inactive or inconclusive. Where a SMILES comes first, the peptide text is derived from it. The star is where a group is joined. Hexanoyl = CCCCCC(=O)*

Key:
CRL-7250 = normal cell line; experiment: Cytotoxic Profiling of Annotated Libraries Using Quantitative High-Throughput Screening (AID 1296008); details: Five cell lines viability, CellTiter-Glo ATP luminescence, 48-72 h; max response: hits give low values; further: nearly all actives have a fitted effect of over 60% in size; on max response: on the % scale 0 is the no-effect control and ±100 the full control effect
In short: (§1)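 Cells exposed to compounds for 48 or 72 hr at 37 degrees Celsius. Viability read as ATP-coupled luminescence with CellTiter-Glo after 10 min at room temperature.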

HaCat [1] = experiment: as above; details: Five cell lines viability, CellTiter-Glo ATP luminescence, 48-72 h; max response: hits give low values
In short: as §1

KB-3-1 = experiment: as above; details: Five cell lines viability, CellTiter-Glo ATP luminescence, 48-72 h; max response: hits give low values
In short: as §1

NIH3T3 [2] = experiment: as above; details: Five cell lines viability, CellTiter-Glo ATP luminescence, 48-72 h; max response: hits give low values
In short: as §1

HACAT [3] = experiment: qHTS assay to identify novel small-molecules to repurpose for Merkel cell carcinoma treatment (AID 1296009); details: MCC and control cell lines, CellTiter-Glo viability, 72 h; at 44.8 µM (top of the series) unless noted; further: nearly all actives have a fitted effect of over 60% in size
In short: (§2)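 Dose-response viability screen; 72 hr exposure at 37 degree celsius; CellTiter-Glo added, 10 min room temperature, luminescence read; RLUs scaled between no-cell and DMSO wells.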

C33A = experiment: Primary qHTS to identify gynecologic anti-cancer compounds using libraries of approved drugs and bioactive compounds (AID 1345084); details: Gynecologic cancer cell panel viability, ATPlite luminescence, 48 h; series mostly up to 57.5 µM; further: on the % scale 0 is the no-effect control and ±100 the full control effect; nearly all actives have a fitted effect of over 55% in size
In short: (§3)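 Cell viability after 48 h drug treatment, ATPlite luminescence readout; five doses.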

CAOV3 = experiment: as above; details: Gynecologic cancer cell panel viability, ATPlite luminescence, 48 h; series mostly up to 57.5 µM
In short: as §3

CASKI = experiment: as above; details: Gynecologic cancer cell panel viability, ATPlite luminescence, 48 h; series mostly up to 57.5 µM
In short: as §3

Es-2 = experiment: as above; details: Gynecologic cancer cell panel viability, ATPlite luminescence, 48 h; series mostly up to 57.5 µM
In short: as §3

HeLa = experiment: as above; details: Gynecologic cancer cell panel viability, ATPlite luminescence, 48 h; series mostly up to 57.5 µM
In short: as §3

Hek293T [4] = experiment: as above; details: Gynecologic cancer cell panel viability, ATPlite luminescence, 48 h, control line for the selectivity index; series mostly up to 57.5 µM
In short: as §3

JEG-3 = experiment: as above; details: Gynecologic cancer cell panel viability, ATPlite luminescence, 48 h; series mostly up to 57.5 µM
In short: as §3

OV90 = experiment: as above; details: Gynecologic cancer cell panel viability, ATPlite luminescence, 48 h; series mostly up to 57.5 µM
In short: as §3

NIH3T3 [5] = experiment: qHTS assay to identify novel small-molecules to repurpose for Merkel cell carcinoma treatment (AID 1296009); details: MCC and control cell lines, CellTiter-Glo viability, 72 h; at 44.8 µM (top of the series) unless noted; further: nearly all actives have a fitted effect of over 60% in size
In short: as §2

HEK293T [6] = experiment: as above; details: MCC and control cell lines, CellTiter-Glo viability, 72 h; at 44.8 µM (top of the series) unless noted
In short: as §2

CCCCCC(=O)N1CCC[C@H]1C(=O)N[C@@H](Cc1ccc(O)cc1)C(=O)OC (Hexanoyl-Pro-Tyr-OMe)
inactive: max response (CRL-7250) 1.02% | outcome (HaCat [1]) | max response (KB-3-1) -0.528% | max response (NIH3T3 [2]) -4.54% | outcome (HACAT [3]) | Potency (C33A) | Potency (CAOV3) | outcome (CASKI) | Potency (Es-2) | Potency (HeLa) | Potency (Hek293T [4]) | Potency (JEG-3) | Potency (OV90)

O=C(O)Cc1cn([C@@H]2OC[C@@H](O[C@@H]3O[C@H](CO)[C@@H](O)[C@H](O)[C@H]3O)[C@H](O)[C@H]2O[C@@H]2O[C@H](CO)[C@@H](O)[C@H](O)[C@H]2O)c2ccccc12
inactive: max response (CRL-7250) -0.703% | outcome (HaCat [1]) | max response (KB-3-1) 5.94% | outcome (NIH3T3 [2]) | outcome (HACAT [3]) inactive [at 17.4 µM] | outcome (NIH3T3 [5]) inactive [at 17.4 µM] | Potency (C33A) | Potency (CAOV3) | outcome (CASKI) | Potency (Es-2) | Potency (HeLa) | Potency (Hek293T [4]) | Potency (JEG-3) | Potency (OV90)

C=C1CC[C@]2(C(=O)O[C@@H]3O[C@H](CO)[C@@H](O)[C@H](O)[C@H]3O)CC[C@]3(C)C(=CCC4[C@@]5(C)C[C@H](O)[C@@H](O[C@@H]6O[C@H](C(=O)O)[C@@H](O)[C@H](O)[C@H]6O)[C@](C)(C=O)C5CC[C@]43C)C2C1 (some centres undefined)
inactive: max response (CRL-7250) 4.09% | max response (HaCat [1]) -21.8% | max response (KB-3-1) 9.97% | outcome (NIH3T3 [2]) | outcome (NIH3T3 [5]) inactive [at 9.27 µM] | activity change, negative = cytotoxicity (C33A) 1.71% [at 11.6 µM] | activity change, negative = cytotoxicity (CAOV3) -2.86% [at 11.6 µM] | activity change, negative = cytotoxicity (CASKI) -3.95% [at 11.6 µM] | activity change, negative = cytotoxicity (Es-2) 1.14% [at 11.6 µM] | activity change, negative = cytotoxicity (HeLa) 4.56% [at 11.6 µM] | activity change, negative = cytotoxicity (Hek293T [4]) 2.33% [at 11.6 µM] | activity change, negative = cytotoxicity (JEG-3) -0.564% [at 11.6 µM] | activity change, negative = cytotoxicity (OV90) 2.48% [at 11.6 µM]

COc1cc(/C=C/C(=O)OCC2OC(OC3(CO)OC(CO)C(O)C3O)C(O)C(O)C2O)ccc1O (centres undefined)
inactive: max response (CRL-7250) 0.86% | max response (HaCat [1]) 2.88% | outcome (KB-3-1) | outcome (NIH3T3 [2]) | outcome (NIH3T3 [5]) inactive [at 17.4 µM] | Potency (C33A) | Potency (CAOV3) | outcome (CASKI) | Potency (Es-2) | Potency (HeLa) | Potency (Hek293T [4]) | Potency (JEG-3) | Potency (OV90)

C/C=C(/C)C(=O)OC1C(OC(C)=O)C23C(O)OC4(CCC5C6(C)CCC(OC7OC(C(=O)O)C(O)C(OC8OC(CO)C(O)C(O)C8OC8OC(C)C(O)C(O)C8OC8OCC(O)C(O)C8O)C7OC7OC(CO)C(O)C(O)C7O)C(C)(C)C6CCC5(C)C4(C)CC2OC(C)=O)C3CC1(C)C (centres undefined)
inactive: max response (CRL-7250) 1.39% | max response (HaCat [1]) 1.22% | max response (KB-3-1) 4.58% | max response (NIH3T3 [2]) -12.1% | outcome (HEK293T [6]) inactive [at 9.27 µM] | activity change, negative = cytotoxicity (C33A) 8.72% [at 6.55 µM] | activity change, negative = cytotoxicity (CAOV3) 8.69% [at 6.55 µM] | activity change, negative = cytotoxicity (CASKI) 1.53% [at 6.55 µM] | activity change, negative = cytotoxicity (Es-2) 1.17% [at 6.55 µM] | activity change, negative = cytotoxicity (HeLa) -3.79% [at 6.55 µM] | activity change, negative = cytotoxicity (Hek293T [4]) -2.54% [at 6.55 µM] | activity change, negative = cytotoxicity (JEG-3) 2.12% [at 6.55 µM] | activity change, negative = cytotoxicity (OV90) 3.74% [at 6.55 µM]

COC(=O)C1=CO[C@@H](O[C@@H]2O[C@H](CO)[C@@H](O)[C@H](O)[C@H]2O)[C@H]2[C@@H]1[C@H](O)[C@H](O)[C@]2(C)O
inactive: max response (CRL-7250) -3.33% | outcome (HaCat [1]) | max response (KB-3-1) 1.73% | max response (NIH3T3 [2]) 2.04% | outcome (HACAT [3]) inactive [at 17.4 µM] | Potency (C33A) | Potency (CAOV3) | outcome (CASKI) | Potency (Es-2) | Potency (HeLa) | Potency (Hek293T [4]) | Potency (JEG-3) | Potency (OV90)

CC1=C2C[C@H]3OC(=O)[C@H](O)[C@@]4(O)[C@@H](C)[C@@H](O)[C@H](O)C([C@@]2(C)[C@H](O)[C@@H](O)C1)[C@@]34C (some centres undefined)
inactive: max response (CRL-7250) -2.09% | outcome (HaCat [1]) | max response (KB-3-1) 9.81% | max response (NIH3T3 [2]) 2.2% | outcome (HACAT [3]) | Potency (C33A) | Potency (CAOV3) | outcome (CASKI) | Potency (Es-2) | Potency (HeLa) | Potency (Hek293T [4]) | Potency (JEG-3) | Potency (OV90)

O=C(Cn1c2ccccc2c2nc3n(c(=O)c21)CCS3)N1CCCC1
inactive: outcome (CRL-7250) | outcome (HaCat [1]) | outcome (KB-3-1) | max response (NIH3T3 [2]) 1.74% | outcome (HACAT [3]) | Potency (C33A) | Potency (CAOV3) | outcome (CASKI) | Potency (Es-2) | Potency (HeLa) | Potency (Hek293T [4]) | Potency (JEG-3) | Potency (OV90)

CC1(C)O[C@H]2CC(=O)OC[C@@]23C1=C(O)C(=O)[C@]1(C)C3CC[C@@]2(C)[C@H](c3ccoc3)OC(=O)[C@H]3O[C@]321 (some centres undefined)
inactive: outcome (CRL-7250) | outcome (HaCat [1]) | outcome (KB-3-1) | outcome (NIH3T3 [2]) | outcome (HACAT [3]) inactive [at 17.4 µM] | outcome (NIH3T3 [5]) inactive [at 17.4 µM] | Potency (C33A) | Potency (CAOV3) | outcome (CASKI) | Potency (Es-2) | Potency (HeLa) | Potency (Hek293T [4]) | Potency (JEG-3) | Potency (OV90)

CCC(C)C(N)C(=O)NCCN1CCOCC1 (centres undefined)
inactive: max response (CRL-7250) -0.617% | outcome (HaCat [1]) | max response (KB-3-1) 0.0309% | outcome (NIH3T3 [2]) | outcome (HACAT [3]) | outcome (NIH3T3 [5]) | Potency (C33A) | Potency (CAOV3) | outcome (CASKI) | Potency (Es-2) | Potency (HeLa) | Potency (Hek293T [4]) | Potency (JEG-3) | Potency (OV90)

NC(=O)C(O[C@@H]1O[C@H](CO[C@@H]2O[C@H](CO)[C@@H](O)[C@H](O)[C@H]2O)[C@@H](O)[C@H](O)[C@H]1O)c1ccccc1 (some centres undefined)
inactive: outcome (CRL-7250) | outcome (HaCat [1]) | max response (KB-3-1) 4.92% | max response (NIH3T3 [2]) 4.15% | outcome (HACAT [3]) inactive [at 17.4 µM] | Potency (C33A) | Potency (CAOV3) | outcome (CASKI) | Potency (Es-2) | Potency (HeLa) | Potency (Hek293T [4]) | Potency (JEG-3) | Potency (OV90)

C/C=C1/[C@H](O[C@@H]2O[C@H](CO)[C@@H](O)[C@H](O)[C@H]2O)OC=C2C(=O)O[C@@H]3C[C@@H](C(C)CO)[C@H](COC(=O)C[C@H]21)[C@H]3C (some centres undefined)
inactive: max response (CRL-7250) 3.26% | outcome (HaCat [1]) | outcome (KB-3-1) | max response (NIH3T3 [2]) 1.25% | outcome (HACAT [3]) inactive [at 17.4 µM] | Potency (C33A) | Potency (CAOV3) | outcome (CASKI) | Potency (Es-2) | Potency (HeLa) | Potency (Hek293T [4]) | Potency (JEG-3) | Potency (OV90)
